Reference: article PMC4336329 (PLoS ONE, 2015)
In all, about 310,000 compounds went through this assay and about 14,000 (4.5%) showed an effect of 50% or more. Effects have a minus sign here. Shown is part of a subset that was picked to be rich in strong results.

Biological target: human ether-à-go-go-related gene (hERG) potassium channel (human, UniProt Q12809)
Experiment: primary screen, population patch clamp on CHO cells stably expressing hERG; higher = less effect of the substance
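Also: peak tail current of the secondary pulse compared with the same well before compound.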

Sequence of human ether-à-go-go-related gene (hERG) potassium channel (Q12809 whole entry, looked up): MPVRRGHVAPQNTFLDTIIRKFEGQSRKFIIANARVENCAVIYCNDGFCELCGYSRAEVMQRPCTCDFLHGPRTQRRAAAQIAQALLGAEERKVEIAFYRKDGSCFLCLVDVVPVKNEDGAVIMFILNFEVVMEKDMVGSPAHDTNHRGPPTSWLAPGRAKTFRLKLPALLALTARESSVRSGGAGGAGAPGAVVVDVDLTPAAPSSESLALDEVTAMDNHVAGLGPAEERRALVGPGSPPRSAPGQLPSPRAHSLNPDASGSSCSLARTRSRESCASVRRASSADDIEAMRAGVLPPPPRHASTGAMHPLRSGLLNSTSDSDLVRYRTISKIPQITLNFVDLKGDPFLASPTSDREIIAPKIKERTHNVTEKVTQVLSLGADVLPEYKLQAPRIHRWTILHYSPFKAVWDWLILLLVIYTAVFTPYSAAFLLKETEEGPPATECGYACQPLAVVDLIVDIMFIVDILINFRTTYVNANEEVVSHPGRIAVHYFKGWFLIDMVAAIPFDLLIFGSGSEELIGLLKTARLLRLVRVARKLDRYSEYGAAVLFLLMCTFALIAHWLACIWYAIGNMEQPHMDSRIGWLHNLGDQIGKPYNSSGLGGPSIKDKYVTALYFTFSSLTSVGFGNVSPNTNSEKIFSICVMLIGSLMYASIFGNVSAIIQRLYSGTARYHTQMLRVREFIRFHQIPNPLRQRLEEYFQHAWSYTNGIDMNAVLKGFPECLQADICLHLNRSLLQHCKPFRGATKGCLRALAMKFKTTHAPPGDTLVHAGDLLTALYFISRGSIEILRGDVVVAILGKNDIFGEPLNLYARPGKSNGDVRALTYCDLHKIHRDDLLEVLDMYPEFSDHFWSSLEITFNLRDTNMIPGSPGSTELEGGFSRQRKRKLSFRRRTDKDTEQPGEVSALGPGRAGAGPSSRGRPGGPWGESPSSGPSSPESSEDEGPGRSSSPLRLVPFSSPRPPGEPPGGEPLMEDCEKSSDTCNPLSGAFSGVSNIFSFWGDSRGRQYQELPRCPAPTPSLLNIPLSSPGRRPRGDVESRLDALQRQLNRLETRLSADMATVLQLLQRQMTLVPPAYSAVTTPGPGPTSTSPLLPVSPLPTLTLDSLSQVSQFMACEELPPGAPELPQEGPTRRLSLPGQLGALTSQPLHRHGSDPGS

| Compound | hERG current change (%, negative = inhibition) at 10uM [%] |
| --- | --- |
| O=C1NC(=O)C(Cc2ccccc2)(c2cccnc2)N1 (stereo not drawn) | 17.7 |
| CC1=C[C@H](C)[C@H](c2c(F)cccc2Cl)CC1=O | 6.22 |
| O=S(=O)(NCC1CCCO1)c1ccc(S(=O)(=O)N(Cc2ccc(F)cc2)C2CCCCC2)cc1 (stereo not drawn) | -2.39 |
| C#CCSc1cc(C(F)(F)F)nc(-c2ccccn2)n1 | -62.9 |
| O=C1CSC(c2cccnc2)N1c1cccc(Cl)c1 (stereo not drawn) | -1.13 |
| CCCCCn1c(=O)c(F)cn(Cc2ccc(OC)c([N+](=O)[O-])c2)c1=O | -56.6 |
| CC(C)(C)c1ccc(C(=O)Nc2cccc3c(=O)[nH][nH]c(=O)c23)cc1 | -9.65 |
| O=C(c1cc(COc2ccc(F)cc2Cl)on1)N1CCC(OCc2cccnc2)CC1 | -75.8 |
| O=C(Cn1ccc2ccccc2c1=O)N1CCN(Cc2ccc3c(c2)OCO3)CC1 | -14.8 |
| Cc1cc(C)cc(OCC(=O)NNC(=O)c2ccccn2)c1 | -34.6 |
| Cc1nc2c(Br)c3nc(C(F)(F)F)[nH]c3c(Br)c2[nH]1 | -4.86 |
| O=C(Nc1nc(-c2ccccn2)cs1)c1cccc(-n2cnnn2)c1 | -5.61 |
| O=C(c1ccc(Cl)c(S(=O)(=O)N2CCCC2)c1)N1CCN(c2ccccc2)CC1 | -8.69 |
| CC(=O)N1CCN(CC(=O)Nc2ccccc2Sc2ccccc2)CC1 | -59.5 |
| O=C(NCc1csc(-c2ccccc2)n1)c1ccco1 | -40 |
| O=C(/C=C/c1cccc([N+](=O)[O-])c1)NCc1ccccc1 | -23.2 |
| CSc1ccccc1NC(=O)Cc1ccccc1 | 13.8 |
| O=C(N/N=C/c1ccc(Br)s1)Nc1ccccc1 | 4.13 |
| C=CCOc1ccc(CN(C)C(=O)C2CCCO2)cc1 (stereo not drawn) | 2.34 |
| CCCCOc1ccc(C2=CSC3=NCCN23)cc1[N+](=O)[O-] | -71 |
| COCCN1Cc2cccc(C(=O)Nc3ccc(S(=O)(=O)N4CCCCC4)cc3)c2C1=O | -4.49 |
| CCCCN(CC)Cc1ccc(CNC(=O)Nc2ccccc2)o1 | -9.65 |
| CC12COC3(C(=O)Nc4ccc([N+](=O)[O-])cc4)CC1CCC32C (stereo not drawn) | -32.1 |

| Compound | hERG current change (%, negative = inhibition) at 10uM [%] |
| --- | --- |
| COc1ccc(Nc2cnn(-c3nc4ccccc4s3)c(=O)c2Cl)cc1 | -3.58 |
| Cc1cc2oc(=O)cc(CN3CCCCC3C)c2cc1Cl (stereo not drawn) | -0.834 |
| O=C(c1oc(=O)c2ccccc2c1-c1ccccc1)N1CCN(C2CCCCC2)CC1 | -61.6 |
| CN(C)/C=N/c1ncc(C(=O)c2ccccc2)s1 | 1.48 |
| CC[n+]1c(C)sc2cc(C)ccc21.[I-] | 15 |
| O=C(Nc1ccccc1)/C(=C/c1cccnc1)NC(=O)c1ccccc1 | 2.08 |
| CCOC(=O)c1c(C)[nH]c(C)c1S(=O)(=O)N(C)CC(=O)Nc1ccccc1C | 14.4 |
| CCOc1ccc(N(CC(=O)NCc2cccnc2)S(=O)(=O)c2ccc(F)cc2)cc1 | -13.6 |
| Cc1ccc(Sc2nc3c(c(=O)[nH]c(=O)n3C)n2CCc2ccccc2)cc1 | 5.16 |
| CNC(=O)NC(=O)CSc1nnc(-c2ccco2)n1Cc1ccccc1 | -8.53 |
| O=C(C1CCCN(S(=O)(=O)c2ccc([N+](=O)[O-])cc2)C1)N1CCCCC1 (stereo not drawn) | -62 |
| COCCCNCCCOc1ccc(C)cc1Br.O=C(O)C(=O)O | -30.7 |
| COc1ccccc1OCC(O)COC(N)=O (stereo not drawn) | 10.3 |
| COC(=O)c1oc2ccc(Br)cc2c1NC(C)=O | 3.19 |
| Cc1cc(C)cc(NC(=O)C(NCCN2CCOCC2)c2ccccc2)c1.O=C(O)C(=O)O (stereo not drawn) | -7.91 |
| CCOC(=O)C1CCN(C(=O)CSc2n[nH]c(=O)[nH]c2=O)CC1 | 7.16 |
| COc1cc2c(cc1NC(=O)CN1CCN(S(=O)(=O)c3ccccc3F)CC1)oc1ccccc12 | 10.1 |
| Cc1ccc(C(=O)Nc2nnc(S(=O)(=O)N3CCN(c4ccc(F)cc4)CC3)s2)cc1 | 2.59 |
| CCOc1ccc(NCc2nc3ccccc3n2CCOc2ccccc2)cc1 | -11.6 |
| Cc1c(CN(C)C(=O)c2ccc(Br)o2)cnn1C | -7.89 |
| O=C(c1ccc2ccccc2n1)N1CCN(c2ccccc2Cl)CC1 | -64.8 |
| Cc1ccc(C)c(NC(=O)c2cc3c([nH]c4ccccc43)c(C)n2)c1 | 5.7 |
| CC(C)NC(=O)CSc1ncccc1-c1nc2ccccc2[nH]1 | -17.1 |

| Compound | hERG current change (%, negative = inhibition) at 10uM [%] |
| --- | --- |
| O=C(/C=C/c1ccco1)NC1CCCC1 | 17.4 |
| COCCC(=O)N1CCC(Oc2ccc(C(=O)NCCSC)cc2)CC1 | 13.6 |
| COc1ccc(C(C(=O)NC2CCCCC2)N(C(=O)c2ccco2)c2ccc(-n3cnnn3)c(C)c2)cc1 (stereo not drawn) | 8.93 |
| CC(NCC(O)COc1ccc2ccccc2c1)c1ccccc1.O=C(O)C(=O)O (stereo not drawn) | -44 |
| O=C(CN1CCN(CC(=O)c2ccc(F)cc2)CC1)Nc1ccccc1Cl | -68.9 |
| O=C(CCc1nnc2n(Cc3ccc(Cl)cc3)c(=O)c3ccccc3n12)N1CCN(c2ccccn2)CC1 | -57 |
| COc1ccc(OC)c(CCNC(=O)CCn2nc(C)c3c(C)n(-c4ccccc4)nc3c2=O)c1 | 18.5 |
| COc1ccc(/C(C)=N/NC(=O)c2cc(C)[nH]n2)c(OC)c1 | 1.33 |
| COc1ccccc1CNC(=O)C(NC(=O)Nc1ccccc1)C(C)C (stereo not drawn) | 13 |
| Cn1nc(C(=O)NCCCN2CCCCC2)c2c1-c1ccccc1SC2 | -66 |
| Cc1ccc(-c2nn(-c3cccc(F)c3)cc2CNCc2cccnc2)o1 | -51.6 |
| CN(C)S(=O)(=O)c1ccc(C(=O)OCc2ccc([N+](=O)[O-])cc2)cc1 | 17.6 |
| COc1cccc(N2CCN(C(=O)c3cccnc3)CC2)c1 | 11.2 |
| CCNC(=O)O/N=C(\C)c1sc(-c2ccc(Cl)cc2)nc1C | -23.9 |
| COC(=O)c1oc2ccc(Br)cc2c1NC(=O)CCN1CCOCC1 | -17.7 |
| O=c1[nH]c(=O)n(Cc2ccc(F)cc2)c(O)c1C=NCCCn1ccnc1 | 4.08 |
| Nc1nc(CN2CCN(c3ccccc3F)CC2)nc(N2CCCc3ccccc32)n1 | -11.7 |
| Cc1ccccc1N1CC(C(=O)O)CC1=O (stereo not drawn) | 14.1 |
| COc1ccc2cc(C(=O)C3CCCN(Cc4ccccn4)C3)ccc2c1 (stereo not drawn) | -66.2 |
| CN1C(=O)C(CC(=O)Nc2ccc(F)cc2)N(NC(=O)c2cccc(F)c2)C1=S (stereo not drawn) | -3.79 |
| c1ccc2c(c1)nc(NC1CCCCC1)c1nncn12 | -35.2 |
| CCOC(=O)N1CCN(C(=O)C(CC(C)C)NS(=O)(=O)c2ccc(C)cc2)CC1 (stereo not drawn) | -4.14 |
| CCOC(=O)N1CCC(N(CCN(C)C)C(=S)Nc2cccc(Cl)c2C)CC1 | 12.5 |

| Compound | hERG current change (%, negative = inhibition) at 10uM [%] |
| --- | --- |
| C/C(=N\OCC(=O)Nc1cc(C)cc(C)c1)c1ccc2c(c1)OCCO2 | -13 |
| O=C(NCCS(=O)(=O)N1CCN(c2ccccc2F)CC1)c1ccc(Br)o1 | -6.39 |
| CSc1ccccc1N1CCN(C(=O)Nc2ccc3c(c2)NC(=O)CO3)CC1 | -56.3 |
| O=C(OCc1ccccc1Cl)c1cc([N+](=O)[O-])ccc1N1CCOCC1 | -23.1 |
| O=C(NCCN1CCOCC1)c1cc([N+](=O)[O-])ccc1Cl | 6.5 |
| CC(C)(C)C(=O)Cn1c(=O)n(-c2ccc(F)cc2F)c(=O)c2sccc21 | 4.28 |
| Cc1nc(-c2ccncc2)nc(NCCNc2ncccc2C(F)(F)F)c1Cl | 6.57 |
| Cl.O=C(CCN1CCOCC1)Nc1ccc(Cl)cc1 | 6.33 |
| CC1CCN(c2ccc(/C=N\Nc3nncn3N)cc2[N+](=O)[O-])CC1 | -5.89 |
| Cc1nn(C)c(Cl)c1CN1CCCC(C(=O)Nc2cccc(-n3cccn3)c2)C1 (stereo not drawn) | -50.2 |
| COCC1CCCCN1Cc1cn(-c2ccccc2)nc1-c1ccc2c(c1)OCO2 (stereo not drawn) | -37.1 |
| CCOC(=O)c1sc2nc(CC(=O)OC)nc(NCCN(CC)CC)c2c1C | -62.7 |
| CC(=O)c1ccc(N2C(=NC(=O)C3CCCO3)SC3CS(=O)(=O)CC32)cc1 (stereo not drawn) | -39.7 |
| COc1ccc(-c2nc3ccc(N4CCN(C)CC4)cc3c(=O)[nH]2)cc1 | 8.45 |
| COc1ccc(C2=CC3=C(Br)C(=O)C(C)(O)C(=O)C3=CO2)cc1 (stereo not drawn) | 11.9 |
| COc1cccc(C(=O)C2CCCN(Cc3cccn3-c3ccccn3)C2)c1 (stereo not drawn) | -76.5 |
| COc1cc2c(C(=O)NCCCN3CCN(c4cccc(Cl)c4)CC3)cn(C)c(=O)c2cc1OC | -46 |
| CCCCN(C)CCCNC(=O)c1cn(C)c2ccc(S(=O)(=O)N(C)C3CCCCC3)cc2c1=O | -75 |
| Br.CCCn1c(=N)n(CC(=O)c2ccc(OCC(=O)OC)cc2)c2ccccc21 | -52.7 |
| O=c1c2oc3ccccc3c2[nH]c(=S)n1-c1ccc(F)cc1 | 25.3 |
| CCn1c(SCC#N)nc2ccccc2c1=O | 2.7 |
